Data reported in PubChem BioAssay (Tox21).
Activity calls are given as the source filed them. Where a call stands in place of a potency, no number is given. Calls come from the whole dose curve; as a rule, active = well fitted curve in the direction sought with a large enough effect in the repeat runs; inconclusive = weak or mixed curves; inactive = flat fitted curve, though single readings scatter.

Experiment: qHTS assay to test for compound auto fluorescence at 590 nm (red) in HepG2 cells (AID 720674)
Settings: HepG2 autofluorescence, red 540/590 nm, 1 h; series mostly up to 91.3 µM
Source text: U.S. Tox21 Program National Center for Advancing Translational Sciences [NCATS] NIH Chemical Genomics Center [NCGC] U.S. Environmental Protection Agency [EPA] National Institutes of Environmental Health Sciences [NIEHS] National Toxicology Program [NTP] U.S. Food and Drug Administration [FDA] Tox21 Assay Overview: Compound auto fluorescence often interferes with screening of the compound library against various biological targets and signaling pathways. Some of these compounds may have fluorophoric properties. Such properties may interfere with the assay outputs resulting in false positives and/or negatives. To decrease such complications and ensure the compound activities are relevant in terms of biological response, the Tox21 10K compound library was screened for auto fluorescence. From the fluorophores used as reporter signals in our screening assays, the auto fluorescence equivalencies of compounds against three fluorophores have been evaluated: Triamterene, Fluorescein and Rose Bengal sodium for blue, green and red fluorescence, respectively. The fluorescence intensities were measured using Excitation/Emission wavelengths at 405/460nm, 485/535nm and 540/590nm for blue, green and red labels, respectively. This assay includes the red fluorescence data.
Tox21 Assay Protocol Summary: 2,000 HepG2 cells in 5 uL of culture medium (MEM containing 10% FBS) per well were dispensed into black wall/clear bottom 1536-well plates using a Multidrop Combi Dispenser (ThermoFisher Scientific, Waltham, MA). The assay plates were incubated overnight at 37 C to allow cell attachment to the well bottom, followed by the transfer of 23 nL compound or DMSO vehicle by a pintool work station (Kalypsys , San Diego, CA). After the assay plates were incubated for 1 hr at 37 C and 5% CO2, fluorescence intensities in the assay plates were measured by an Envision (PerkinElmer, Shelton, CT) plate reader using three labels for measuring blue, green and red fluorescence at […] 460, 535 and 590 nm respectively.

Compound | Potency
COC(=O)Nc1nc2ccc(S(=O)c3ccccc3)cc2[nH]1 (stereo not given) | inactive
CC(=O)c1ccccn1 | inactive
O=C(c1ccccc1)c1ccccc1O | inactive
O=C(COc1ccc(Cl)cc1)N1CCN(Cc2ccc3c(c2)OCO3)CC1 | inactive
Nc1ccc(S(=O)(=O)Nc2cnc3ccccc3n2)cc1 | inactive
C=C(C)C(=O)OCCOC(=O)C(=C)C | inactive
CN(C)CCN(Cc1cccs1)c1ccccn1 | inactive
CC1=CC2C3CC(C=C3C)C2C1 (stereo not given) | inactive
O=CCc1ccccc1 | inactive
C=CC(C)(CCC=C(C)C)OC(C)=O (stereo not given) | inactive
CCCc1c(OCCCCc2nn[nH]n2)ccc(C(C)=O)c1O | inactive
CCCCC(CC)COP(=O)(OCC(CC)CCCC)OCC(CC)CCCC (stereo not given) | inactive
CNCCCC12CCC(c3ccccc31)c1ccccc12 | inactive
O=[N+]([O-])c1ccc2c(c1)Cc1ccccc1-2 | inactive
COc1ccc(C(=O)CC(=O)c2ccc(C(C)(C)C)cc2)cc1 | inactive
CCCCOCCOCCO | inactive
CCOC(=O)C(C#N)=C(c1ccccc1)c1ccccc1 | inactive
NC=O | inactive
CC(C)=CCC/C(C)=C\CO | inactive
COc1ccccc1/C=C/C=O | inactive

Compound | Potency
O=Cc1ccccc1O | inactive
CC(=O)O[C@]1(C(C)=O)CC[C@H]2[C@@H]3C=C(Cl)C4=CC(=O)[C@@H]5C[C@@H]5[C@]4(C)[C@H]3CC[C@@]21C | inactive
CC(=O)CC/C=C(\C)CCC=C(C)C | inactive
Nc1ncn([C@@H]2O[C@H](CO)[C@@H](O)[C@H]2O)c(=O)n1 | inactive
Brc1cc(Oc2cc(Br)c(Br)c(Br)c2Br)c(Br)c(Br)c1Br | inactive
CCCCNS(=O)(=O)c1ccccc1 | inactive
Cc1c(OCC(F)(F)F)ccnc1CS(=O)c1nc2ccccc2[nH]1 (stereo not given) | inactive
C#C[C@]1(O)CC[C@H]2[C@@H]3CCc4cc(OC)ccc4[C@H]3CC[C@@]21C | inactive
O=C(/C=C/C=C/c1ccc2c(c1)OCO2)N1CCCCC1 | inactive
CCCCOCCOCCOCCO | inactive
CC(C)OC=O | inactive
O=C=Nc1ccc(Cc2ccc(N=C=O)cc2)cc1 | inactive
CC(CCC(=O)O)(c1ccc(O)cc1)c1ccc(O)cc1 | inactive
Cc1ccc2c(n1)Oc1ccc(C(C)C(=O)OCC(=O)N(C)C)cc1C2 (stereo not given) | inactive
CCC(C)c1ccccc1O (stereo not given) | inactive
Cc1ccc(C(=O)c2cc(O)c(O)c([N+](=O)[O-])c2)cc1 | inactive
CC(C)CC(C)(O)C#CC(C)(O)CC(C)C (stereo not given) | inactive
C[Si](C)(C)O[Si](C)(C)C | inactive
c1ccc2c(c1)c1cccc3ccc4cccc2c4c31 | inactive
COC(=O)c1ccccc1 | inactive
